The source of these data is PubChem BioAssay.

Activity calls are given as the source filed them. Unless noted, how the calls were made is not given here.

The nature of assay [1]: A549 cell viability effects, profiling panel, calcein-AM fluorescence, 48 h, basal (AID 1162). Further: test concentration not given here. Conditions: higher = more signal.
A short description of assay [2]: adipocyte viability effects, profiling panel, cell-based, 3T3-L1 adipocytes, calcein-AM fluorescence, 48 h, basal (AID 1163). Further: test concentration not given here. Conditions: 3T3-L1 adipocytes viability, higher = more signal.
The nature of assay [3]: HepG2 cell viability effects, profiling panel, calcein-AM fluorescence, 48 h, basal (AID 1164). Further: test concentration not given here. The conditions noted are these: higher = more signal.
Assay [4] can be described thus: MM1S cell viability effects, profiling panel, calcein-AM fluorescence, 48 h, basal (AID 1165).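 Further: viability of MM1S multiple myeloma cells under basal unstimulated conditions; test concentration not given here.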 Conditions: higher = more signal.
Assay [5] in a line: basal RPMI8226 viability, no added stimulus, profiling panel, cell-based, calcein-AM fluorescence, 48 h, PK04 Diversity Set (AID 1166).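 Further: cells grown under basal conditions without added stimulus; test concentration not given here.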 Conditions: RPMI8226 myeloma viability, higher = more signal.
Assay [6] in a line: basal HepG2 mitochondrial membrane potential changes, profiling panel, cell-based, JC-1 fluorescence, 24 h, 100 nL compound (AID 1167). Further: test concentration not given here. The conditions noted are these: higher = more signal.
Assay [7] can be described thus: basal 3T3-L1 adipocyte mitochondrial potential changes, profiling panel, cell-based, JC-1 fluorescence, 3T3-L1 adipocytes, 24 h, 100 nL compound (AID 1168). Further: test concentration not given here. Conditions: JC-1 mitochondrial fluorescence, higher = more signal, called active from +8 up or from −8 down.
Assay [8] can be described thus: basal RPMI8226 mitochondrial membrane potential changes, profiling panel, cell-based, JC-1 fluorescence, 24 h, 100 nL compound (AID 1169). Further: test concentration not given here. The conditions noted are these: RPMI8226 myeloma, JC-1 mitochondrial potential fluorescence, higher = more signal.
Assay [9] is described as follows: basal MM1S mitochondrial membrane potential changes, profiling panel, cell-based, JC-1 fluorescence, 24 h, 100 nL compound (AID 1170). Further: test concentration not given here. Conditions: higher = more signal.
A short description of assay [10]: A549 lung cancer cell viability effects, profiling panel, resazurin fluorescence, 24 h, PK04 Diversity Set (AID 1171). Further: test concentration not given here. The conditions noted are these: higher = more signal, called active from +8 up or from −8 down.
A short description of assay [11]: HepG2 liver cancer cell viability effects, profiling panel, resazurin fluorescence, 24 h, PK04 Diversity Set (AID 1172). Further: test concentration not given here. Conditions: higher = more signal. (In general: Resazurin is reduced to fluorescent resorufin, in cell work by metabolically active cells.)
Assay [12] is described as follows: basal S. cerevisiae growth modulation, no modifier, primary screen, OD600, strain BY4716, 24 h, basal condition (AID 1173). The conditions noted are these: OD600, 24 h, higher = more signal, called active from +8 up or from −8 down.
Assay [13] can be described thus: MM1S myeloma cell viability, profiling panel, resazurin fluorescence, basal, 24 h, PK04 Diversity Set (AID 1174).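 Further: MM1S multiple myeloma cell line; test concentration not given here.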 Conditions: higher = more signal, called active from +8 up or from −8 down.
For assay [14], the target named is Dihydroorotate dehydrogenase (quinone), mitochondrial (Plasmodium falciparum (isolate 3D7)) (UniProt Q08210). The assay is described as follows: PfDHODH enzyme inhibitors, primary screen, biochemical, C-terminal His tag, absorbance 600 nm (AID 1175).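 Further: recombinant parasite enzyme with a five histidine tag at its C terminus; test concentration not given here.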 The conditions noted are these: DCIP absorbance 600 nm, higher = more signal, called active from +8 up or from −8 down.

The nature of assay [15]: P. aeruginosa biofilm formation inhibitors, primary screen, strain PAO1, LB-PBS medium, absorbance 600 nm (AID 1176). Further: test concentration not given here. The conditions noted are these: P. aeruginosa PAO1 growth/biofilm, A600, 12 h; higher = more signal.
Assay [16] is described as follows: S. cerevisiae RM11-1a growth modifiers, primary screen, strain RM11-1a, OD600, basal, 24 h (AID 1177).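 Further: cultures grown under basal conditions with no added stressor; test concentration not given here.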 Conditions: OD600, 24 h, higher = more signal, called active from +8 up or from −8 down.
Assay [17] is described as follows: E. coli acrAB mutant growth effects, primary screen, E. coli filamentation inducers, strain DRC39, OD650, 24 h (AID 1178).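 Further: growth measured as culture turbidity by optical density at 650 nm; test concentration not given here.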 Conditions: higher = more signal, called active from +8 up or from −8 down.
Assay [18] is described as follows: E. coli acrAB mutant growth effects, primary screen, E. coli filamentation inducers, strain DRC39, OD650, 48 h (AID 1179).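 Further: screen aims at cell division blockers that make cells filament.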 The conditions noted are these: E. coli DRC39 delta-acrAB growth, higher = more signal, called active from +8 up or from −8 down.
Assay [19] is described as follows: RPMI8226 myeloma cell viability, profiling panel, resazurin fluorescence, basal, 24 h, PK04 Diversity Set (AID 1180).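 Further: RPMI8826 multiple myeloma cell line at 5000 cells per well; test concentration not given here.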 The conditions noted are these: higher = more signal.
Assay [20] deals with E3 ubiquitin-protein ligase XIAP (Homo sapiens) (UniProt P98170). The assay is described as follows: XIAP binders, primary screen, biophysical, small-molecule microarray, fluorescence 635 nm (AID 1181).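 Further: score merges 667 nm emission and signal to noise over triplicate slides.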 Conditions: small-molecule microarray binding, higher = more signal.
E3 ubiquitin-protein ligase XIAP (Homo sapiens), sequence (P98170 whole entry, looked up): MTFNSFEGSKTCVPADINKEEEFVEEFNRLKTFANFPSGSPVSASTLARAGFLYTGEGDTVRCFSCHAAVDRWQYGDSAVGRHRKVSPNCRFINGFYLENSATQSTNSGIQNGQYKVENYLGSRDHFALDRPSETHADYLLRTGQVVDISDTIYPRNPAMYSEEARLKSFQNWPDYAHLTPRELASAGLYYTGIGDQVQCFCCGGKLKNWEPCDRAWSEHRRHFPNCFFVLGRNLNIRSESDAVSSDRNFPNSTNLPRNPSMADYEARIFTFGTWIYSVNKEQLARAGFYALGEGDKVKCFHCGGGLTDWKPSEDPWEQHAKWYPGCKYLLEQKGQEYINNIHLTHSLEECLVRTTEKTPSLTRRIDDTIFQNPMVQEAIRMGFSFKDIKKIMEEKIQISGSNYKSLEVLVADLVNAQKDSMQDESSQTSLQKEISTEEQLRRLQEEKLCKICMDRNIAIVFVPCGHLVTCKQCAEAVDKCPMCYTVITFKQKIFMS

Dihydroorotate dehydrogenase (quinone), mitochondrial (Plasmodium falciparum (isolate 3D7)), sequence (Q08210 whole entry, looked up): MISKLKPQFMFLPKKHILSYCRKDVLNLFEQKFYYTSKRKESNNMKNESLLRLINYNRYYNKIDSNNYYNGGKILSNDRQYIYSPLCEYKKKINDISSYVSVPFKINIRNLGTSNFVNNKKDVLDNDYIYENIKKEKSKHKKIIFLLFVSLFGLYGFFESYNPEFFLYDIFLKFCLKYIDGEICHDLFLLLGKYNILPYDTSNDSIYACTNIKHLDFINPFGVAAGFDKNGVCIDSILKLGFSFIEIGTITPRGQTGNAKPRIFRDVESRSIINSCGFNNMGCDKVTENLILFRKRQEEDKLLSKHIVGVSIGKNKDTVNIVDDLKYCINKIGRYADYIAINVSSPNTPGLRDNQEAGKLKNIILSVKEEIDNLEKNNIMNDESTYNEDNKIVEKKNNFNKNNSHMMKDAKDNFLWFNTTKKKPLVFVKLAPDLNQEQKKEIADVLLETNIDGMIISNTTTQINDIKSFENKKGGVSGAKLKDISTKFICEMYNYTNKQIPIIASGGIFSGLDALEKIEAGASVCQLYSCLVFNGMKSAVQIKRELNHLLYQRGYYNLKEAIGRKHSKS

`C[C@H]1ON(c2ccc(C(=O)OC(C)(C)C)cc2)[C@@H](c2ccc(O)cc2)[C@@H]1C(=O)N1C(=O)OC[C@@H]1c1ccccc1`: the z-score is -0.674 in assay [1]; 0.97 in assay [2]; -2.97 in [3]; -2.72 in [4]; -3.02 in [5]; -2.36 in [6]. In addition, the z-score in [7] was -0.575 (inactive); in assay [8], -0.575; in [9], -2.36; in assay [10], -0.0657 (inactive); in assay [11], -0.319; in [12], -0.407 (inactive). Also, the z-score in assay [13] is -0.263 (inactive); in assay [15] it was 0.294 (inactive); in assay [16], 0.759 (inactive); in assay [17], -0.563 (inactive); in assay [18], -0.148 (inactive); in assay [19] it was -0.782. Further, the composite z-score was 0.314 (inactive) in assay [14] and 0.0029 in [20].

Consider `C=CCOC(=O)[C@@H]1[C@H]2C(=O)O[C@H](c3ccccc3)[C@H](c3ccccc3)N2[C@H](c2ccc(OCCOC(=O)[C@H]3C[C@H]4C(=O)N[C@@H](CCCCNC(C)=O)C(=O)N4[C@H]3c3cccc(OCCO)c3)cc2)[C@@]12C(=O)Nc1ccc(I)cc12`, for which the z-score is -0.596 in assay [1]; 0.159 in [2]; 0.821 in assay [3]; -0.387 in [4]; -0.0069 in [5]; -0.742 in assay [6]. For the same compound, the z-score in assay [7] was 0.605 (inactive); in assay [8], -0.517; in [9], -0.864; in assay [10], 0.304 (inactive); in assay [11] it was -0.299; in assay [12], 1.39 (inactive). The z-score in assay [13] was -0.565 (inactive); in assay [15], 4.17 (inactive); in assay [16] it was 2 (inactive); in [17] it was -0.115 (inactive); in assay [18], 0.228 (inactive); in assay [19], -0.354. Further, the composite z-score is -0.406 (inactive) in assay [14] and 0.0073 in assay [20].

As to `COCCOC(=O)N1C(=O)[C@@]2(c3ccccc31)[C@H](c1ccc(OCCO)cc1)N1[C@H](c3ccccc3)[C@H](c3ccccc3)OC(=O)[C@H]1[C@@H]2C(=O)Nc1nc2ccccc2s1`, the z-score in assay [1] is -1.38; in [2], 0.73; in [3], -1.18; in assay [4], -1.15; in assay [5], -1.57; in assay [6] it was -3.4. Further, the z-score in assay [7] is 0.576 (inactive); in assay [8] it was -1.09; in assay [9], -1.36; in [10] it was 0.294 (inactive); in [11], 0.269; in assay [12], 1.29 (inactive). For the same compound, the z-score in [13] was -0.657 (inactive); in assay [15], 2 (inactive); in assay [16], 1.11 (inactive); in assay [17], -0.176 (inactive); in assay [18] it was -0.524 (inactive); in assay [19] it was 0.0486. The figures for the composite z-score in assay [14] and in assay [20] were -0.383 (inactive) and 0.259, respectively.

For `C=C(COC)/C(=C/C[C@@H](OC(=O)c1ccncc1)c1ccc(CO)o1)c1cnc2ccccc2c1`, the z-score in assay [1] is -0.308; in assay [2], 0.513; in assay [3], -0.607; in [4] it was -0.164; in assay [5] it was 0.575; in assay [6] it was -0.65. Also, the z-score was 0.654 (inactive) in assay [7]; 0.0268 in assay [8]; -0.151 in assay [9]; 0.331 (inactive) in assay [10]; 0.7 in [11]; 0.705 (inactive) in assay [12]. Also, the z-score in [13] is 0.372 (inactive); in [15], 0.379 (inactive); in [16] it was 1.2 (inactive); in assay [17], 0.16 (inactive); in assay [18], 0.0648 (inactive); in assay [19], 0.235. The results for the composite z-score in assay [14] and in [20] were -7.93 (inactive) and 0.641, respectively.

`COC(=O)[C@@]1(Cc2ccc(OC)cc2)[C@H]2c3cc(C(=O)N(C)C)n(Cc4nc5ccccc5[nH]4)c3C[C@H]2CN1C(=O)c1ccccc1`: the z-score in [1] is -2.46; in [2] it was -0.529; in [3], -1.79; in assay [4], -1.37; in assay [5], -3.86; in assay [6], 2.13. In addition, the z-score in [7] was -1.24 (inactive); in assay [8] it was -0.737; in assay [9] it was -1.49; in [10], -0.88 (inactive); in assay [11], 0.014; in [12], 1.03 (inactive). Also, the z-score in assay [13] was -1.45 (inactive); in assay [15], -0.0982 (inactive); in assay [16], 1.11 (inactive); in assay [17] it was -0.614 (inactive); in [18] it was -1.18 (inactive); in assay [19], -2.51. The composite z-score in [14] is -0.291 (inactive); in assay [20], 0.382.

On to `C=C(/C(=C/C[C@@H](OC(=O)c1ccncc1)c1ccc(OCCO)cc1)c1cc(C(=O)OC)ccc1OC)C(C)C`, for which the z-score was -0.738 in assay [1]; 0.61 in [2]; 0.391 in [3]; -0.166 in assay [4]; 0.687 in [5]; 2.81 in assay [6]. Besides, the z-score in [7] was 0.436 (inactive); in [8] it was -0.177; in assay [9], -0.744; in [10], 1.4 (inactive); in assay [11] it was 1.54; in [12], 0.542 (inactive). Moreover, the z-score in assay [13] was 0.288 (inactive); in assay [15], 0.224 (inactive); in assay [16], -0.0338 (inactive); in [17], 0.945 (inactive); in assay [18], 0.52 (inactive); in assay [19], 0.352. For the same compound, the composite z-score is -0.444 (inactive) in [14] and -0.0916 in [20].

Consider `C=CCN1C(=O)[C@@]2(CCC(=O)OC(C)(C)C)N=C(c3ccc(OCCCO)cc3)O[C@H]2c2ccccc21`, for which the z-score in assay [1] is -1.22; in assay [2] it was 0.28; in assay [3], -2.35; in [4], -3.59; in assay [5] it was -3.97; in [6], -1.62. Further, the z-score in assay [7] is 2.8 (inactive); in [8], -1.19; in assay [9] it was -2.57; in assay [10] it was -1.66 (inactive); in assay [11], -0.648; in assay [12], -1.23 (inactive). The z-score is -3.26 (inactive) in assay [13]; 1.77 (inactive) in [15]; -0.169 (inactive) in [16]; 0.636 (inactive) in [17]; -0.242 (inactive) in [18]; -4.47 in [19]. In addition, the values for the composite z-score in assay [14] and in assay [20] were 0.407 (inactive) and 0.21, respectively.

For the compound `CC(=O)N1Cc2ccccc2C[C@]2(N=C(c3ccc(OCCCO)cc3)O[C@@H]2c2ccccc2)C1=O`, the z-score in assay [1] is -1.07; in assay [2] it was 0.749; in [3], -0.351; in assay [4], -2.28; in assay [5], -3.5; in assay [6], 0.462. Moreover, the z-score in [7] was -0.202 (inactive); in assay [8], -0.954; in [9], -0.637; in [10], -2.76 (inactive); in assay [11], -0.908; in assay [12], -0.776 (inactive). Moreover, the z-score in [13] was -2.6 (inactive); in assay [15], 0.122 (inactive); in [16], 1.93 (inactive); in assay [17] it was 1.55 (inactive); in assay [18] it was 1 (inactive); in [19] it was -3.96. The composite z-score in [14] is -0.375 (inactive); in assay [20], 0.247.

For `Cc1ccc(S[C@]2(C(=O)NC(C)C)CC(=O)N(Cc3ccccc3C(F)(F)F)[C@@H]2c2ccc(CO)cc2I)cc1`, the z-score is 0.0252 in assay [1]; 0.384 in assay [2]; -0.933 in assay [3]; -2.38 in [4]; -3.2 in assay [5]; -0.361 in assay [6]. For the same compound, the z-score in [7] was -0.123 (inactive); in assay [8], -0.399; in assay [9], -2.48; in [10], 1.32 (inactive); in assay [11], 0.105; in assay [12], -5.85 (inactive). In addition, the z-score in assay [13] is -1.86 (inactive); in assay [15] it was 0.27 (inactive); in assay [16], -2.43 (inactive); in [17], 0.221 (inactive); in [18], 0.201 (inactive); in [19], -2.09. Moreover, the values for the composite z-score in [14] and in assay [20] were -1.47 (inactive) and -0.126, respectively.
